From PubChem BioAssay
An excerpt weighted towards active compounds, which were near 3.4% of everything screened.
PNC inhibitor = blocks assembly of the perinucleolar compartment. PC3M PTB-GFP, PNC prevalence imaging, 16 h; hits give low values. activity change (PNC), negative = inhibition, % at 10 µM. hit rate 3.1% among 140,000;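 active = readout at or below -70, meaning at least 70% loss of cells showing the perinucleolar compartment, a nuclear body marking cancer cells; inconclusive = readout between -30 and a set limit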
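Compounds are pinned in duplicate onto adhered PC3M cells stably expressing GFP-tagged PTB and incubated 16 h at 37 C. Cells are then fixed, nuclei stained with Hoechst, and PNC-positive cells counted.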
HttQ103 aggreg = inhibitors of mutant huntingtin aggregate formation in PC12 cells | PC12 HttQ103-GFP aggregates, Acumen cytometry, 40 h | Potency, µM (highest dose often 46.1 µM), actives largely listed as inhibitors | hit rate 1.1% among 220,000; note: nearly all actives have a fitted effect of over 60% in size
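Steps: seed 1500 PC12 HTTQ103-GFP cells/well; add tebufenozide, 100 nM final; add compound titration; add ATPLite reagent; quantify GFP aggregates by laser scanning cytometry.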
NPSR antagonist = antagonists of human neuropeptide S receptor cAMP signaling; Q6W5P4; hit rate 1% among 220,000; CHO-NPSR cells, cAMP TR-FRET, antagonist mode; AID 1461; Potency, µM (titrated, usually from 38.3 µM), most hits filed as inhibitors; note: nearly all actives have a fitted effect of over 50% in size
Target sequence (Q6W5P4 whole entry, looked up): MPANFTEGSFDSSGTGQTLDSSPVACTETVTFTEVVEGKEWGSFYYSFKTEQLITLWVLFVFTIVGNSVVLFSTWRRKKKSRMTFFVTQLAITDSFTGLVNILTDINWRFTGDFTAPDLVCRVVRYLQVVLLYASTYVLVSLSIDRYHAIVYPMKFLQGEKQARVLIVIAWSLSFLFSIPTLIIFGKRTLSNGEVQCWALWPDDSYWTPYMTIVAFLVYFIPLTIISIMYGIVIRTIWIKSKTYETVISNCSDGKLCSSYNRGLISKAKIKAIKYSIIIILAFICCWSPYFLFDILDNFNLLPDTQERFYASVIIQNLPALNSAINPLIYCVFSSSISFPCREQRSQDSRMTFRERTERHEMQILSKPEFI
HTT cytoprotect = Huntington cell model cytoprotection by ATP luminescence; PC12 HTT-Q103 induced, cytoprotection, ATP luminescence, 40 h; Potency, µM (highest dose often 56.4 µM), usual class: activators; hit rate 0.14% among 230,000; AID 1471; note: nearly all actives have a fitted effect of over 45% in size
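Rat PC12, Q103 Htt exon1-GFP fusion, ecdysone promoter; tebufenozide inducer 100 nM final; compound titration; qHTS, 1500 cells/well; ATPlite luminescent read.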
IMPase inh = IMPase inhibition in cells | P97697 | CHO-M1 cells, IP1 accumulation, HTRF TR-FRET ratio | inhibition (IP1 accumulation), % at 46.1 µM | 120,000 tested, under 10 active; active = well fitted curve in the direction sought with a large enough effect in the signal ratio, not every such curve was filed as active; inconclusive = small, poorly fitted or top-dose-only effect, or a change in a side signal; inactive = no such curve, though single readings can be large or run the other way; the % refers to the signal ratio;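 note: cells stimulated with carbachol in lithium chloride buffer; higher means more IMPase inhibition seen as more IP1 and lower FRET ratio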
Target sequence (P97697 whole entry, looked up): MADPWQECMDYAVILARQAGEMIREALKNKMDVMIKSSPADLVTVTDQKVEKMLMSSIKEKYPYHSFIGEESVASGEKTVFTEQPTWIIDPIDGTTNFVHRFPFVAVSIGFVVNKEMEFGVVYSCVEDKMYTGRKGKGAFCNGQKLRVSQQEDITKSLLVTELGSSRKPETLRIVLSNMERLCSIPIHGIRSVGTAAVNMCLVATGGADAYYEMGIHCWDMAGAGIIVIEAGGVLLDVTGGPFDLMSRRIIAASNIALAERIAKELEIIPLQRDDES
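Cellular IMPase inhibition is scored as a rise in cytosolic IP1, detected by competitive TR-FRET between d2-labelled IP1 and a europium anti-IP1 antibody. M1-expressing CHO cells were stimulated with carbachol for 30 min at 37C, with lithium (50 mM LiCl) present in the buffer.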
IMPase Li inh = membrane-permeable IMPase blocker, potentiated with lithium. Potency, µM (highest dose often 59.4 µM), actives largely listed as inhibitors. hit rate 0.35% among 210,000. AID 1457. CHO-M1 cells, IP1 TR-FRET (IP-One), carbachol + lithium;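 note: IP1 builds up when IMPase is blocked and the TR-FRET signal falls; nearly all actives have a fitted effect of over 50% in size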
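Concentration–response in CHO-M1 cells, lithium-potentiated; 30 min at 37C. IP1 detected by competitive TR-FRET after 10 min lysis at RT. Hill-fitted AC50.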
Hits are given with their value; [ ] = dose if it differs, or a comment. Unless noted, calls come from the whole dose curve; as a rule, active = well fitted curve in the direction sought with a large enough effect; inconclusive = small, poorly fitted or top-dose-only effect, or another doubt; inactive = no such curve, though single readings can be large; an effect the other way counts as inactive or inconclusive.

Screening COC(=O)Cn1c(C)c(C#N)c2ccccc21 returned PNC inhibitor inconclusive, HttQ103 aggreg inactive, NPSR antagonist inactive, HTT cytoprotect inactive[10 µM], IMPase inh inactive and IMPase Li inh inactive.
`COc1ccc2[nH]c(=O)c(CN(C(=O)c3cccnc3)c3ccccc3)cc2c1` gave PNC inhibitor inactive, HttQ103 aggreg inactive, NPSR antagonist inactive, HTT cytoprotect inactive, IMPase inh inactive and IMPase Li inh inactive.
Screening CCN(CC)CCNC(C(=O)Nc1ccc([N+](=O)[O-])cc1Br)c1ccccc1 (stereo not drawn) returned PNC inhibitor -104.2, HttQ103 aggreg inactive, NPSR antagonist inactive, HTT cytoprotect inactive[0.074 µM] and IMPase Li inh inactive.
`CC(C)(C)NC(=O)c1ccc2nsnc2c1` gave PNC inhibitor -110, HttQ103 aggreg inactive, NPSR antagonist inactive, HTT cytoprotect inactive[10 µM] and IMPase Li inh inactive.
For Brc1ccc2c(c1)C(C1=NCCN1)c1ccccc1CS2 (stereo not drawn) the results were PNC inhibitor -109.0, HttQ103 aggreg inactive, NPSR antagonist inactive and IMPase Li inh inactive.
`O=[N+]([O-])c1cc(Cl)ccc1N1CCCC1` gave HttQ103 aggreg inactive[9.22 µM], NPSR antagonist inactive, HTT cytoprotect inactive[10 µM] and IMPase Li inh inactive.
Screening O=C(c1ccc(F)cc1)N1CCN(Cc2ccccc2Br)CC1 returned PNC inhibitor -99, HttQ103 aggreg inactive, NPSR antagonist inactive, HTT cytoprotect inactive[10 µM], IMPase inh inactive[1.84 µM] and IMPase Li inh inactive.
`O=C(CSC1=NC2(CCCCC2)N=C1c1ccccc1)Nc1ccc2c(c1)OCCO2` gave PNC inhibitor inactive, HttQ103 aggreg inactive, NPSR antagonist inactive and IMPase Li inh inactive.
For Cc1ccc(-c2csc(NC(=O)CSc3nc(C)cc(=O)[nH]3)n2)cc1 the results were PNC inhibitor -89, HttQ103 aggreg inactive, NPSR antagonist inactive, HTT cytoprotect inactive[10 µM], IMPase inh inactive and IMPase Li inh inactive.
`O=S(=O)(NC1CC1)c1ccc(S(=O)(=O)N2CCCC(c3nc(-c4cccnc4)no3)C2)cc1` (stereo not drawn) gave PNC inhibitor inconclusive, HttQ103 aggreg 11µM, NPSR antagonist inactive, HTT cytoprotect inactive[10 µM], IMPase inh inactive and IMPase Li inh inactive.
For COc1cccc(N2CCN(c3ncnc4c3[nH]c3ccc(F)cc34)CC2C)c1 (stereo not drawn) the results were PNC inhibitor inactive, HttQ103 aggreg 6.3µM, NPSR antagonist 2.5µM, HTT cytoprotect inactive, IMPase inh inactive and IMPase Li inh inactive.
For O=C(NC1=NCCS1)c1sc2cc(F)ccc2c1Cl the results were PNC inhibitor inactive, HttQ103 aggreg inactive, NPSR antagonist inactive, HTT cytoprotect inactive[10 µM], IMPase inh inactive and IMPase Li inh inactive.
For COc1ccc(S(=O)(=O)N2CCCC(C(=O)NC3CCCCC3)C2)cc1 (stereo not drawn) the results were PNC inhibitor -102.2, HttQ103 aggreg inactive, NPSR antagonist inactive, HTT cytoprotect inactive[10 µM], IMPase inh inactive and IMPase Li inh inactive.
For OC[C@@H]1O[C@@H](n2cnc3c(SCc4ccccc4)ncnc32)[C@@H](O)[C@H]1O the results were HTT cytoprotect inactive[10 µM] and IMPase Li inh inactive.
COc1ccc(-c2cn(-c3ccccc3)c3[n+]2CCS3)cc1 was read as PNC inhibitor inactive, HttQ103 aggreg inconclusive, NPSR antagonist inactive, HTT cytoprotect inactive[10 µM] and IMPase Li inh inactive.
Screening CC(C(=O)NCCN1C(=O)S/C(=C\c2cccnc2)C1=O)N1C(=O)c2ccccc2C1=O (stereo not drawn) returned PNC inhibitor -105, HttQ103 aggreg inactive, NPSR antagonist inactive and IMPase Li inh inactive.
For O=C1N/C(=N\N=C\c2ccc3ncccc3c2)SC1Cc1ccc(SC(F)F)cc1 (stereo not drawn) the results were PNC inhibitor inconclusive, HttQ103 aggreg inactive, NPSR antagonist inactive, HTT cytoprotect inactive, IMPase inh inactive and IMPase Li inh inactive.
For COc1cc2[nH]c(=O)n3nc(-c4ccccc4)nc3c2cc1OC the results were PNC inhibitor -100, HttQ103 aggreg inactive, NPSR antagonist inactive, HTT cytoprotect inactive[10 µM], IMPase inh inactive and IMPase Li inh inactive.
Screening CCN(CC)CCNC(=O)c1ccc(Sc2ccc(C)cc2)c(NC(C)=O)c1 returned HttQ103 aggreg inactive, NPSR antagonist inactive, HTT cytoprotect inactive and IMPase Li inh inactive.
`C[C@@H]1C(=O)O[C@@H]2C[C@@]34[C@H]5C[C@@H](C(C)(C)C)[C@@]36[C@@H](OC(=O)[C@@H]6O)O[C@]4(C(=O)O5)[C@@]12O` gave HTT cytoprotect inactive.
For COc1cccc2sc(Nc3nc(-c4cc5ccccc5oc4=O)cs3)nc12 the results were PNC inhibitor -83.5, HttQ103 aggreg inactive, NPSR antagonist inactive, HTT cytoprotect inactive[10 µM], IMPase inh inactive and IMPase Li inh inactive.
Screening COc1cc(/C=N/NC(=Nc2ccc(C)cc2)c2nc3ccccc3s2)ccc1O returned PNC inhibitor inactive, HttQ103 aggreg inactive, NPSR antagonist 10µM, HTT cytoprotect inactive, IMPase inh inactive and IMPase Li inh inactive.
N#Cc1cccc(-c2cc(NCc3cccnc3)ncn2)c1 was read as HTT cytoprotect inactive and IMPase Li inh inactive.
`COc1ccc(C(=O)N2CCC[C@@]3(CCN(Cc4ccccc4OC)C3)C2)cc1` gave HTT cytoprotect inactive and IMPase Li inh inactive.
Screening COc1ccc(-c2nc3ccccc3n2Cc2ccccc2)cc1 returned PNC inhibitor inconclusive, HttQ103 aggreg inconclusive, NPSR antagonist inconclusive, HTT cytoprotect inactive[10 µM], IMPase inh inconclusive and IMPase Li inh inactive.
Screening CSCC[C@@H](C(=O)O)N(C)C returned HTT cytoprotect inactive[10 µM] and IMPase Li inh inactive.
Screening O=C(NC1CCCC1)c1cc2nc(-c3ccccc3)cc(-c3ccccc3)n2n1 returned HttQ103 aggreg 3.5µM, NPSR antagonist inactive and HTT cytoprotect inactive[10 µM].
COc1ccc2cc3c(N)nn(C(=O)c4ccc(F)cc4)c3nc2c1 was read as HttQ103 aggreg 2.8µM, NPSR antagonist inactive and HTT cytoprotect inactive[10 µM].
For CC(C)(C)C(=O)NC(=S)NNC(=O)c1sc2ccccc2c1Cl the results were PNC inhibitor -112, HttQ103 aggreg 10µM, NPSR antagonist inactive, HTT cytoprotect inactive[10 µM], IMPase inh inactive and IMPase Li inh inactive.
`COc1ccc(N(CC(=O)N/N=C(\C)CCc2ccccc2)S(=O)(=O)c2ccc(C)cc2)cc1` gave HttQ103 aggreg inactive[9.22 µM], NPSR antagonist inactive and HTT cytoprotect 3.5µM.
